Assay results: PubChem BioAssay AID1850 (Southern Research Specialized Biocontainment Screening …, 2009)
“And” between values parts separate entries of the source, which are not always exact repeats. Identical values can stand only once. The whole screen tested about 310,000 compounds, of which about 1,000 (0.32%) were called active. Only a sample is shown. Results with a measured potency or affinity are listed apart. A number with no mark means an inactive call. No rule for the calls is given here.

assay: Inhibition of PhoP regulon, Salmonella typhi GFP reporter cells, confirmation, 4 h (AID 1850); details: Salmonella Typhi PhoP-promoter GFP reporter, fluorescence, at 50 µM, stronger effect = higher value;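 also: 0% = induced wells with vehicle and 100% = uninduced wells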

Row | Compound | inhibition
1 | O=C(c1cccc(Cl)c1)N1CCCc2ccccc21 | 4.51%
2 | Cc1ccc(S(=O)(=O)N2CCN(c3cnn(C)c(=O)c3Cl)CC2)cc1 | -6.96%
3 | CCCCn1c(N)c(N(CCC(C)C)C(=O)CCN2C(=O)C3CC=CCC3C2=O)c(=O)[nH]c1=O (centres undefined) | 0.9%
4 | CCOC(=O)c1c(NC(=O)Cn2nc(C(=O)O)c3ccccc3c2=O)sc2c1CCC(C)C2 (centres undefined) | 17.9%
5 | COc1cccc(C2(O)CC(C(F)(F)F)=NN2C(=O)c2ccccn2)c1 (centres undefined) | 7.91%
6 | C[n+]1c2n(c3ccccc31)N=C(c1ccccc1)CS2 | 0.32% and 11.8%
7 | C[n+]1c2n(c3ccccc31)N=C(c1ccc(Cl)cc1)CS2 | 12.3%
8 | O=C(CSC1=NS(=O)(=O)c2ccccc2N1)NCc1ccc(F)cc1 | -4.98%
9 | O=C(CNC(=O)c1cccc(F)c1)N/N=C/c1cccc([N+](=O)[O-])c1 | -5.75%
10 | O=C(CNC(=O)c1ccccc1)N/N=C/c1cccs1 | -1.08%
11 | O=C(Cc1ccccc1)NCC(=O)N/N=C/c1ccc([N+](=O)[O-])s1 | 11.8%
12 | O=C(Cc1ccccc1)N/N=C/c1ccc([N+](=O)[O-])s1 | -7.77%
13 | O=C(Cc1cccs1)N/N=C/c1ccccc1 | 10.9%
14 | O=C(CNC(=O)c1ccccc1Cl)N/N=C/c1ccc([N+](=O)[O-])s1 | -11.8%
15 | Cn1cccc1Cc1nnc(SCC(=O)Nc2ccc3c(c2)OCO3)n1-c1ccc(F)cc1 | -1.53%
16 | NC(=O)CN1C(=O)NC2(CCOc3ccccc32)C1=O (centres undefined) | 1.52%
17 | CC(=O)Nc1ccc(NC(=O)c2cccc(-c3cc4ccccc4oc3=O)c2)cc1 | 12.9%
18 | CCn1cc(C(=O)NCCCOC(C)C)c2cc(OC)c(OC)cc2c1=O | 2.36%
19 | CN(C)c1ccc(P(=O)(COc2ccc([N+](=O)[O-])cc2)c2ccc(N(C)C)cc2)cc1 | 2.27%
20 | O=C(CSc1ccc(-c2cccnc2)nn1)N1CCCCCC1 | 1.55%
21 | O=C(CCCn1cc([N+](=O)[O-])cn1)NCc1ccccc1 | 8.46%
22 | Cc1c(C(=S)NC(=O)C2CC2)c(=O)n(-c2ccccc2)n1C | -1.42%
23 | CCc1ccc2c(CN(CC)Cc3nc4ccccc4c(=O)[nH]3)cc(=O)oc2c1 | 1.52%

Row | Compound | inhibition
24 | CCn1c(N)nc2ccccc21 | 4.17%
25 | Cc1ccc(Cn2c(N)nc3ccccc32)cc1 | 9.42%
26 | Nc1nc2ccccc2n1CCOc1ccc(Cl)cc1 | 14.7%
27 | Nc1nc2ccccc2n1CCOc1ccc(F)cc1 | -3.28%
28 | Cc1ccc(NS(=O)(=O)c2ccc(C(=O)N3CC(C)CC(C)C3)cc2)cc1 (centres undefined) | -0.14%
29 | Cc1cc(=O)oc2cc(OCc3ccc(S(=O)(=O)N4CCOCC4)cc3)ccc12 | -0.96%
30 | CC(C(=O)NC1C=CS(=O)(=O)C1)N1C(=O)/C(=C\c2ccccc2)SC1=S (centres undefined) | -9.78%
31 | CC(C(=O)N(C)C1CCS(=O)(=O)C1)N1C(=O)/C(=C/c2ccc(F)cc2)SC1=S (centres undefined) | -40%
32 | COc1ccc(/C=C2\SC(=S)N(C(C)C(=O)NC3C=CS(=O)(=O)C3)C2=O)cc1 (centres undefined) | 0.74%
33 | O=C(CN1C(=O)/C(=C/c2cccc(Cl)c2)SC1=S)NC1C=CS(=O)(=O)C1 (centres undefined) | -2.52%
34 | COc1cccc(/C=C2\SC(=S)N(C(C)C(=O)NC3C=CS(=O)(=O)C3)C2=O)c1 (centres undefined) | -39%
35 | CC(C)c1ccc(/C=C2\SC(=O)N(CC(=O)NC3CCS(=O)(=O)C3)C2=O)cc1 (centres undefined) | -0.28%
36 | COc1cc2c(cc1OC)C(C)N(C(=O)c1c(C)noc1C)CC2 (centres undefined) | -18.4%
37 | CC(=O)CCC(=O)OCC(=O)Nc1ccc(SC(F)F)cc1 | -3.54%
38 | O=C1CCC(=O)N1c1ccc(NC2CCN(Cc3ccccc3)CC2)c([N+](=O)[O-])c1 | -3.82%
39 | CC1(C)C2CC[C@]3(C)C(CC=C4[C@@H]5C[C@@](C)(CO)[C@@H](O)C[C@]5(C(=O)O)CC[C@]43C)[C@@]2(C)CC[C@@H]1O (some centres undefined) | -13.5%
40 | CC(C)(C)NCc1cccn1-c1sc2c(c1C#N)CCCC2 | -5.99%
41 | C=CC[n+]1c(/C=C2\C=Cc3cc(C)ccc3N2CC)ccc2ccccc21 | -11.1%
42 | CCN1/C(=C/c2ccc3ccccc3[n+]2CCCS(=O)(=O)[O-])C=Cc2cc(C)ccc21 | 14.2%
43 | CCOC(=O)C(=CNc1ccc(C(O)(C(=O)OCC)C(F)(F)F)cc1C)C(=O)OCC (centres undefined) | -10.1%
44 | CCOC(=O)c1[nH]c2ccc(OC)cc2c1NC(=O)CN1CCSCC1 | 6.71%
45 | Cc1cccc(N2CCN(C(=O)c3csc4ccccc34)CC2C)c1 (centres undefined) | -6.46%
46 | CCCOc1ccc(CCC(=O)N/N=C/c2ccc([N+](=O)[O-])o2)cc1 | 3.44%

Row | Compound | inhibition
47 | CCCCCC(=O)N/N=C/c1ccc([N+](=O)[O-])o1 | 17.1%
48 | Cc1ccc(NC(=O)CCC(=O)N/N=C/c2ccc([N+](=O)[O-])o2)cc1C | -0.54%
49 | Nc1nonc1C(=O)N/N=C/c1ccc([N+](=O)[O-])o1 | -4.72%
50 | O=C(CSc1ccc(Cl)cc1)N/N=C/c1ccc([N+](=O)[O-])o1 | -1.14%
51 | Cc1nonc1C(=O)N/N=C/c1cccc(O)c1 | -9.29%
52 | Cc1nonc1C(=O)N/N=C/c1ccc(O)c(O)c1 | -18.7%
53 | Cc1cc(C(=O)N/N=C/c2ccc([N+](=O)[O-])o2)c(C)o1 | -1.11%
54 | COc1ccccc1C(=O)N1CCc2ccccc21 | -2.54%
55 | COCCN(C(=S)Nc1cc(C)cc(C)c1)C(C)c1cccnc1 (centres undefined) | -6.47%
56 | O=C1c2ccccc2C(=O)N1OCc1ccccc1 | -23.3%
57 | COc1ccc(N(C)C(=O)CCC(=O)Nc2ccc3nc(N4CCOCC4)cc(C)c3c2)c(OC)c1 | -10.9%
58 | CC(C)c1ccccc1OCC(=O)Nc1ccc2[nH]ncc2c1 | -2.28%
59 | O=C1CC(c2ccccc2Cl)CC(O)=C1C=Nc1ccccc1 (centres undefined) | -11%
60 | CC(=O)Nc1ccc(/C=N/NC(=O)CCN2CCN(c3ccccc3)CC2)cc1 | 3.88%
61 | O=C(CCN1CCN(c2ccccc2)CC1)N/N=C/c1ccccc1O | -12.1%
62 | O=C(CNc1cccc([N+](=O)[O-])c1)N/N=C/c1ccc([N+](=O)[O-])o1 | 17.3%
63 | Cc1cc(C)cc(OCC(=O)N/N=C/c2ccc([N+](=O)[O-])o2)c1 | -6.8%
64 | O=C(COc1ccccc1)N/N=C/c1ccc([N+](=O)[O-])o1 | 3.11%
65 | Cc1nc2ccccn2c1C(=O)N/N=C/c1ccc([N+](=O)[O-])cc1 | 2.94%
66 | Cc1nc2ccccn2c1C(=O)N/N=C/c1ccccc1[N+](=O)[O-] | 5.76%
67 | O=C(Cc1ccccc1)N/N=C/c1ccc(-c2ccc([N+](=O)[O-])cc2)o1 | -11.9%
68 | COc1cc(Nc2nc3ccccc3nc2NS(=O)(=O)c2ccc([N+](=O)[O-])cc2)cc(OC)c1OC | 6.03%
69 | CN(Cc1ccccc1)CC(O)COc1ccc(CNCCc2cccnc2)cc1 (centres undefined) | 9.53%

Row | Compound | inhibition
70 | Cc1ncc(CCl)c2c1OC(C)(C)OC2 | 5.02%
71 | COc1ccc(NC(=O)NCc2cccnc2)c(OC)c1 | -7.58%
72 | O=C(Cc1ccccc1)Nc1nccs1 | -0.57%
73 | Cc1cc(OC(C)C(=O)N2C[C@H]3C[C@@H](C2)c2cccc(=O)n2C3)c2c(C)c(C)c(=O)oc2c1 (some centres undefined) | -6.28%
74 | CC(C)Cc1nnc(NC(=O)CCC(=O)N2CCN(c3ccccn3)CC2)s1 | -13%
75 | O=[N+]([O-])c1cccnc1NCCc1c[nH]c2ccccc12 | -3.53%
76 | Cc1cc(NC(=O)CSCC(=O)N2CCN(c3cccc(C(F)(F)F)c3)CC2)no1 | 6.28%
77 | CCOC(=O)N/N=C(\C)c1ccc(C)o1 | -8.47%
78 | NC(=O)N/N=C/c1ccc([N+](=O)[O-])o1 | 1.06%
79 | C/C(=N/NC(=O)C(O)(c1ccccc1)c1ccccc1)c1ccc([N+](=O)[O-])o1 | -14%
80 | O=C(N/N=C/C=C/c1ccccc1[N+](=O)[O-])c1cccs1 | -2.89%
81 | O=C(CN1CCCCCCC1)N/N=C/c1ccc([N+](=O)[O-])o1 | 8.07%
82 | CCCC(=O)Nc1ccc(C(=O)N/N=C/c2ccc([N+](=O)[O-])o2)cc1 | 14.4%
83 | O=C(N/N=C/C=C/c1ccc([N+](=O)[O-])cc1)c1cccs1 | 6.74%
84 | O=C(N/N=C/c1ccc([N+](=O)[O-])o1)c1ccc2c(c1)OCO2 | 3.54%
85 | COc1ccc(C2C(C(C)=O)=C(O)C(=O)N2Cc2ccccc2)c(OC)c1 (centres undefined) | -1.09%
86 | Cc1ccc([C@@H]2[C@@H]3C(=O)N(C)C(=O)[C@@H]3[C@]3(Cc4ccccc4)C(=O)N(Cc4ccccn4)CC(=O)N23)o1 | 5.99%
87 | COc1ccccc1N1CCN(C2CCCN(C(=O)c3cc(C4CC4)on3)C2)CC1 (centres undefined) | -1.91%
88 | O=C(C[n+]1cc(-c2ccccc2)n2c1CCCCC2)c1ccc(Br)cc1 | -5.28%
89 | CCOC(=O)N1CCN(C(=O)c2cn(CC)c3ccc(S(=O)(=O)N4CC(C)CC(C)C4)cc3c2=O)CC1 (centres undefined) | -8.02%
